Test results as given in PubChem BioAssay (NCATS).
Inconclusive results are not listed. Entries that show only a call come without a potency. Calls of active or inactive are those of the source. Calls follow the shape of the full dose curve.

What was measured:
[1] = Primary qHTS for Huh7 cytotoxicity: counterscreen for inhibitors of MERS-S pseudotyped particle cell entry (AID 1479147); details: outcome: dose series up to 57.1 µM unless noted
[2] = Primary qHTS for inhibitors of MERS-S pseudo-typed particle cell entry (AID 1479149); details: outcome: dose series up to 57.1 µM unless noted; also: nearly all actives have a fitted effect of over 60% in size
[3] = Primary qHTS for Vero E6 cytotoxicity: counterscreen for inhibitors of SARS-S pseudo-typed particle cell entry (AID 1479150); details: outcome: dose series up to 57.1 µM unless noted
[4] = Cytotoxicity counterscreen for inhibitors of SARS-CoV-2 cell entry (AID 1645845); details: outcome: dose series up to 57.1 µM unless noted; also: nearly all actives have a fitted effect of over 50% in size
In short: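 Expi293F/hACE2 cells seeded overnight; cpd pin-transferred in DMSO, 1 h preincubation, + media, 48 h 37 C 5% CO2; ATPLite 1step luminescence; normalized to cells and no cells.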

[5] = Primary qHTS to identify inhibitors of SARS-CoV-2 cell entry (AID 1645846); details: SARS-CoV-2 pseudovirus cell entry assay, luminescence; activity change, negative = inhibition: at 57.1 µM (top of the series) unless noted; also: nearly all actives have a fitted effect of over 45% in size
In short: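 Luminescence readout (Bright-Glo luciferase) 48 h after pseudoparticle addition. HEK293-ACE2 cells, 1500/well; compound pre-incubation 1 h; Normalized to spike PP and bald PP.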

| SMILES | outcome [1] | outcome [2] | activity change, negative = cytotoxicity [3] | outcome [4] | activity change, negative = inhibition [5] | Potency [1] | Potency [2] | Potency [3] | Potency [4] | Potency [5] |
| --- | --- | --- | --- | --- | --- | --- | --- | --- | --- | --- |
| CC(C)(S)[C@H](N)C(=O)O | inactive [at 5.34 µM] | inactive [at 5.34 µM] | 0.739% [at 5.34 µM] (inactive) | inactive [at 5.25 µM] | -28.5% [at 5.25 µM] | – | – | – | – | – |
| O=C(OC[C@H]1O[C@@H](OC(=O)c2cc(O)c(O)c(O)c2)[C@H](O)[C@@H](OC(=O)c2cc(O)c(O)c(O)c2)[C@@H]1O)c1cc(O)c(O)c(O)c1 | – | – | – | – | -1.77% | inactive | inactive | inactive | inactive | – |
| CCCC(=O)Nc1c(I)cc(I)c(CC(CC)C(=O)O)c1I (stereo not given) | – | – | – | – | -27.1% | inactive | inactive | inactive | inactive | – |
| COC1=C(C(=O)O)N2C(=O)[C@@H](NC(=O)[C@H](N)C3=CCC=CC3)[C@H]2SC1 | – | – | – | – | -17.7% | inactive | inactive | inactive | inactive | – |
| CC(C)OC(=O)[C@H](C)N[P@@](=O)(OC[C@H]1O[C@@H](n2ccc(=O)[nH]c2=O)[C@](C)(F)[C@@H]1O)Oc1ccccc1 | – | – | – | – | -25.3% | inactive | inactive | inactive | inactive | – |
| CCOc1nc2cccc(C(=O)O)c2n1Cc1ccc(-c2ccccc2-c2noc(=O)[nH]2)cc1 | – | – | – | – | -24.5% | inactive | inactive | inactive | inactive | – |
| COc1ccc(CNc2nc(N3CCC[C@H]3CO)ncc2C(=O)NCc2ncccn2)cc1Cl | – | – | – | – | – | inactive | inactive | inactive | inactive | inactive |
| OCc1ccccc1 | – | – | – | – | 3.04% | inactive | inactive | inactive | inactive | – |
| CCCCC[C@@H](O)CC[C@H]1[C@@H]2Cc3cccc(OCC(=O)O)c3C[C@@H]2C[C@@H]1O | – | – | – | – | -4.98% | inactive | inactive | inactive | inactive | – |
| CC(C)N=c1cc2n(-c3ccc(Cl)cc3)c3ccccc3nc-2cc1Nc1ccc(Cl)cc1 | – | – | – | – | -33.7% | inactive | inactive | inactive | inactive | – |
| CC1=C(C(=O)O)N2C(=O)[C@@H](NC(=O)[C@H](N)C3=CCC=CC3)[C@@H]2SC1 | – | – | – | – | -32.9% | inactive | inactive | inactive | inactive | – |
| OCCCNc1ccccc1 | – | – | – | – | -22.3% | inactive | inactive | inactive | inactive | – |
| CO/N=C(/C(=O)N[C@@H]1C(=O)N2C(C(=O)OC(C)OC(C)=O)=C(COC(N)=O)CS[C@H]12)c1ccco1 (stereo not given in full) | – | – | – | – | -14.5% | inactive | inactive | inactive | inactive | – |
| CN1CCN(C2=Nc3ccccc3Cc3ccccc32)CC1 | – | – | – | – | -23.9% | inactive | inactive | inactive | inactive | – |
| Cc1nccn1CCC(C(N)=O)(c1ccccc1)c1ccccc1 | – | – | – | – | -25.4% | inactive | inactive | inactive | inactive | – |
| CCN(CC)CCOc1ccc2nc(N(C)C)sc2c1 | – | – | – | – | -8.36% [at 114 µM] | inactive | inactive | inactive | inactive | – |
| CC1(C)C[C@H]1C(=O)N/C(=C\CCCCSC[C@@H](N)C(=O)O)C(=O)O | – | – | – | – | -28.6% | inactive | inactive | inactive | inactive | – |
| CCC(=O)OC1(C(=O)CCl)C(C)CC2C3CC(F)C4=CC(=O)C=CC4(C)C3(F)C(O)CC21C (stereo not given) | – | – | – | – | -5.75% | inactive | inactive | inactive | inactive | – |
| COc1ccc(-c2c(Cl)ncn2-c2ccc(S(N)(=O)=O)cc2)cc1F | – | – | – | – | -27% | inactive | inactive | inactive | inactive | – |
| CC1(C)SC2C(NC(=O)Cc3ccccc3)C(=O)N2C1C(=O)O (stereo not given) | – | – | – | – | -15.9% | inactive | inactive | inactive | inactive | – |
| O=C(O)C(O)C(O)C(=O)O (stereo not given) | – | – | – | – | -16.3% | inactive | inactive | inactive | inactive | – |
| O=C1CCC(=O)N1CO | – | – | – | – | – | inactive | inactive | inactive | inactive | inactive |
| FCOC(C(F)(F)F)C(F)(F)F | – | – | – | – | -16% | inactive | inactive | inactive | inactive | – |
| COc1c(O)cc2c(c1O)[C@H]1O[C@@H](CO)[C@H](O)[C@@H](O)[C@@H]1OC2=O | – | – | – | – | -14.9% | inactive | inactive | inactive | inactive | – |
| O=P(O)(O)OC1C(OP(=O)(O)O)C(OP(=O)(O)O)C(OP(=O)(O)O)C(OP(=O)(O)O)C1OP(=O)(O)O (stereo not given) | – | – | – | – | -23.6% | inactive | inactive | inactive | inactive | – |
| N=C1CCCN1Cc1[nH]c(=O)[nH]c(=O)c1Cl | – | – | – | – | -1.38% | inactive | inactive | inactive | inactive | – |
